# Assay results from publication PMC7862700, “An all-to-all approach to the identification of sequence-specific readers for epigenetic DNA modifications on cytosine”.
# What was measured:
# Experiment in all cases: DAPPL (digital affinity profiling via proximity ligation, sequencing); 10 mM Tris-HCl pH 7.5, 50 mM NaCl, 1 mM DTT, 4% glycerol, room temperature, 30 min; GST-TFs on glutathione beads, 16-mer random dsDNA library, 0.1% formaldehyde crosslink after washing; high values mean tight binding
# Settings in all cases: protein: recombinant; tags: N-terminal GST; dsDNA, one strand shown
# [1] = biological target: T1, ERF (Homo sapiens, UniProt P50548 1-548)
# T1 sequence: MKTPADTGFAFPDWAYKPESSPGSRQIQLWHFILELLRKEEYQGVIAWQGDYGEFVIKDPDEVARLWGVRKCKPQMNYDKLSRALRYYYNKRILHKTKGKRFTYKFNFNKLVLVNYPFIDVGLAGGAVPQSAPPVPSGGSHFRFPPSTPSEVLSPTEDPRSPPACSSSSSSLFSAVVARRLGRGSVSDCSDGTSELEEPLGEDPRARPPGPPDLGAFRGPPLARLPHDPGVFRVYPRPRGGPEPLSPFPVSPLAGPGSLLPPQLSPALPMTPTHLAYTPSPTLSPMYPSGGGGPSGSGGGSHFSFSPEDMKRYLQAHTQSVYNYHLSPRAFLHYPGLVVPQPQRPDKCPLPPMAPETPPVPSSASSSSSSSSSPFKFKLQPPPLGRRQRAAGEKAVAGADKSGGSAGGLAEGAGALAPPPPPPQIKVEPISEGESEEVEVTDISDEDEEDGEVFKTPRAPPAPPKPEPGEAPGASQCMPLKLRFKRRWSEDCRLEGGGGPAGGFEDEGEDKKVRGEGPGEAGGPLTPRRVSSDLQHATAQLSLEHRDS
# Summary of the method: (§1)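 Binding signal is each hexamer's read frequency for a factor divided by its frequency in the tag-only sample. The factors were GST-fused human transcription factors from yeast, captured on glutathione beads, DNA-barcoded and pooled with that sample. Pools were incubated with 200 nmole of a random double-stranded 16-mer DNA library in Tris/NaCl/DTT/glycerol buffer at room temperature for 30 min, then washed, crosslinked with 0.1% formaldehyde, proximity-ligated with BsaI/T4 ligase (1 h, 37 °C), PCR-amplified and sequenced on an Illumina NextSeq500.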
# [2] = biological target: T2, ETV3L (Homo sapiens, UniProt Q6ZN32 1-361)
# T2 sequence: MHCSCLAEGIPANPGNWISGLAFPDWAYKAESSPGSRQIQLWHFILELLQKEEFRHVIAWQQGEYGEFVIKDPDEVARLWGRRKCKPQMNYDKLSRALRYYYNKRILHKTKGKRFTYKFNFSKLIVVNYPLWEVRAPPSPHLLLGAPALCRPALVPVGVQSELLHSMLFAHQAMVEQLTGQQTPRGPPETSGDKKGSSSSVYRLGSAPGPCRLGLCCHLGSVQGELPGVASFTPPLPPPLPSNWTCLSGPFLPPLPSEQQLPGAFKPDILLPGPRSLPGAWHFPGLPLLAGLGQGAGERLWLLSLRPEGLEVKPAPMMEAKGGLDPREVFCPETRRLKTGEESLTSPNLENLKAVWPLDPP
# Summary of the method: as §1
# [3] = biological target: T3, ETS2 (Homo sapiens, UniProt P15036 1-469)
# T3 sequence: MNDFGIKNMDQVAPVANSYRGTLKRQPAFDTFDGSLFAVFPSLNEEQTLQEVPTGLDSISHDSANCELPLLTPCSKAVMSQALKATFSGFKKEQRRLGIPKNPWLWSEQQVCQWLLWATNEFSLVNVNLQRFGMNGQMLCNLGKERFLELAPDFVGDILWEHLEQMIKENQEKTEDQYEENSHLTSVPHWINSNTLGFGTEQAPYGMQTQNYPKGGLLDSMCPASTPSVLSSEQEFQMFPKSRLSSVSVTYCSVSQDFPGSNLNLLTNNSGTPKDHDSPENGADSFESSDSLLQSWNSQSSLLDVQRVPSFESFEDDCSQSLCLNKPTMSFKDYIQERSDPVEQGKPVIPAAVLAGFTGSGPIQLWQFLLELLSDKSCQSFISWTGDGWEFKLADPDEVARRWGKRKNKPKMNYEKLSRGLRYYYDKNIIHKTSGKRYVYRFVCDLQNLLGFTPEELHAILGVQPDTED
# Summary of the method: as §1
# [4] = biological target: T4, ETV7 (Homo sapiens, UniProt Q9Y603 1-341)
# T4 sequence: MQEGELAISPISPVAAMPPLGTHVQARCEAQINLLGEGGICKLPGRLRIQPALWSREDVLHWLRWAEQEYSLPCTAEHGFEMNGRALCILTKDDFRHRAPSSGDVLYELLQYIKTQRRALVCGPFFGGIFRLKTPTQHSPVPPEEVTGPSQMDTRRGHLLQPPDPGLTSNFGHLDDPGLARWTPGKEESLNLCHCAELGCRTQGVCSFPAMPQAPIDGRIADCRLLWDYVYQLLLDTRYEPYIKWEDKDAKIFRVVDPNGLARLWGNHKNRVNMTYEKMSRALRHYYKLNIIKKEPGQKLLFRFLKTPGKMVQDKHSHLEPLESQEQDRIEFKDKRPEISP
# Summary of the method: as §1
# [5] = biological target: T5, ELF5 (Homo sapiens, UniProt Q9UKW6-2 1-255)
# T5 sequence: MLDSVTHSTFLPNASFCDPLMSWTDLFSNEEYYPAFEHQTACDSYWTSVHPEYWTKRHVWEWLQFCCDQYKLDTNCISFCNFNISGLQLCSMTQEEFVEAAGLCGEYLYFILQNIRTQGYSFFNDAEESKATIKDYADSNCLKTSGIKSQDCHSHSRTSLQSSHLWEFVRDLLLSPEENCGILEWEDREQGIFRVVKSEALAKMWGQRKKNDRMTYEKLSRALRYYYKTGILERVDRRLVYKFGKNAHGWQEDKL
# Summary of the method: as §1
# [6] = biological target: T6, ETV3 (Homo sapiens, UniProt P41162-2 1-143)
# T6 sequence: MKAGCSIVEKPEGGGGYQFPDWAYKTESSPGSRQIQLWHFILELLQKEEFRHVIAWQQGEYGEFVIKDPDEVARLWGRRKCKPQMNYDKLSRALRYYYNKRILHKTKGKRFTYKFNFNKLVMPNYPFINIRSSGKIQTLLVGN
# Summary of the method: as §1
# [7] = biological target: ETV6 (Homo sapiens, UniProt P41212 1-452)
# Sequence of ETV6 (P41212 whole entry): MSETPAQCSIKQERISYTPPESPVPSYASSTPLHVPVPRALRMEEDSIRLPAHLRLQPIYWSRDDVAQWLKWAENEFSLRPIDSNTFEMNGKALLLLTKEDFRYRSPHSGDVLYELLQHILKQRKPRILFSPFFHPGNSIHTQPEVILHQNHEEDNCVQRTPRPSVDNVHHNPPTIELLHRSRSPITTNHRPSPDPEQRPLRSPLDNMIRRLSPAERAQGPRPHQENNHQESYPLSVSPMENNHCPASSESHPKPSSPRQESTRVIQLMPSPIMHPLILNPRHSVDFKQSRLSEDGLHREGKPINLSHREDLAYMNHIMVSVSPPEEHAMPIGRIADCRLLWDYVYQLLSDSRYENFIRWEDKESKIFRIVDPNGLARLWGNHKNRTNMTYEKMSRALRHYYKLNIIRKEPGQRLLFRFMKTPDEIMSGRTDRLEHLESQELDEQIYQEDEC
# Summary of the method: as §1
# [8] = biological target: T7, SPDEF (Homo sapiens, UniProt O95238 1-335)
# T7 sequence: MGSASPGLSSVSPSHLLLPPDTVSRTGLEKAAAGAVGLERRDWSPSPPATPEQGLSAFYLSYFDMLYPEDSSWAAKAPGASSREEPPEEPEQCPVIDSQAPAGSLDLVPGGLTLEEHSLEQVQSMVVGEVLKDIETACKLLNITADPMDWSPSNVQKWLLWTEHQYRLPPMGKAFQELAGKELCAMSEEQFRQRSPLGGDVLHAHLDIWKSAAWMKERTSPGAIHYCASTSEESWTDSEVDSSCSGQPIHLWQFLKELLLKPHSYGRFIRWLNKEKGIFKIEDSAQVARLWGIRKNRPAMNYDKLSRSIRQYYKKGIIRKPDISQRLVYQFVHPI
# Summary of the method: as §1
Sequence,binding signal [1],binding signal [2],binding signal [3],binding signal [4],binding signal [5],binding signal [6],binding signal [7],binding signal [8]
CGAACT,"1.16 fold enrichment (6-mer frequency, TF over GST control)","1.12 fold enrichment (6-mer frequency, TF over GST control)","1.18 fold enrichment (6-mer frequency, TF over GST control)","1.15 fold enrichment (6-mer frequency, TF over GST control)","1.07 fold enrichment (6-mer frequency, TF over GST control)","1.18 fold enrichment (6-mer frequency, TF over GST control)","1.13 fold enrichment (6-mer frequency, TF over GST control)",–
AAGCCC,"1.11 fold enrichment (6-mer frequency, TF over GST control)","1.07 fold enrichment (6-mer frequency, TF over GST control)",–,"1.01 fold enrichment (6-mer frequency, TF over GST control)","1.02 fold enrichment (6-mer frequency, TF over GST control)","1.1 fold enrichment (6-mer frequency, TF over GST control)","1.03 fold enrichment (6-mer frequency, TF over GST control)",–
CACCAA,"1.18 fold enrichment (6-mer frequency, TF over GST control)","1.06 fold enrichment (6-mer frequency, TF over GST control)",–,–,"1.03 fold enrichment (6-mer frequency, TF over GST control)","1.1 fold enrichment (6-mer frequency, TF over GST control)","1.07 fold enrichment (6-mer frequency, TF over GST control)","1.03 fold enrichment (6-mer frequency, TF over GST control)"
AGATAA,"1.02 fold enrichment (6-mer frequency, TF over GST control)","1.09 fold enrichment (6-mer frequency, TF over GST control)","1.04 fold enrichment (6-mer frequency, TF over GST control)",–,–,–,"1.06 fold enrichment (6-mer frequency, TF over GST control)",–
AGTTCT,"1.14 fold enrichment (6-mer frequency, TF over GST control)","1.12 fold enrichment (6-mer frequency, TF over GST control)","1.17 fold enrichment (6-mer frequency, TF over GST control)","1.11 fold enrichment (6-mer frequency, TF over GST control)","1.15 fold enrichment (6-mer frequency, TF over GST control)","1.18 fold enrichment (6-mer frequency, TF over GST control)","1.13 fold enrichment (6-mer frequency, TF over GST control)",–
TTGGCT,"1.18 fold enrichment (6-mer frequency, TF over GST control)","1.13 fold enrichment (6-mer frequency, TF over GST control)",–,"1.07 fold enrichment (6-mer frequency, TF over GST control)",–,"1.06 fold enrichment (6-mer frequency, TF over GST control)","1.13 fold enrichment (6-mer frequency, TF over GST control)","1.11 fold enrichment (6-mer frequency, TF over GST control)"
AAGCTG,"1.18 fold enrichment (6-mer frequency, TF over GST control)","1.05 fold enrichment (6-mer frequency, TF over GST control)","1.13 fold enrichment (6-mer frequency, TF over GST control)","1.18 fold enrichment (6-mer frequency, TF over GST control)","1.11 fold enrichment (6-mer frequency, TF over GST control)","1.24 fold enrichment (6-mer frequency, TF over GST control)","1.08 fold enrichment (6-mer frequency, TF over GST control)",–
ACGCAC,"1.13 fold enrichment (6-mer frequency, TF over GST control)","1.01 fold enrichment (6-mer frequency, TF over GST control)","1.09 fold enrichment (6-mer frequency, TF over GST control)","1.03 fold enrichment (6-mer frequency, TF over GST control)","1.03 fold enrichment (6-mer frequency, TF over GST control)","1.13 fold enrichment (6-mer frequency, TF over GST control)","1.02 fold enrichment (6-mer frequency, TF over GST control)",–
